Measurements taken from PubChem BioAssay (NCI).
Compounds without any hit were thinned out: in the full panel of roughly 83,000, 20% have a hit.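 Single-dose data. Exposure time 48 hours. Values below 10 considered active.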 Calls of active or inactive are those of the source.

Tests used:
Assay in all cases: NCI-60 one-dose screen, 48 h (100 = growth as untreated, 0 = no growth, -100 = all killed)
Conditions in all cases: 10 µM unless noted
SK-MEL-2 melanoma = tested on: SK-MEL-2 melanoma
EKVX NSCLC = tested on: EKVX NSCLC
UO-31 renal = tested on: UO-31 renal
TK-10 renal = tested on: TK-10 renal
ACHN renal = tested on: ACHN renal
CAKI-1 renal = tested on: CAKI-1 renal
A498 renal = tested on: A498 renal
CCRF-CEM leukemia = tested on: CCRF-CEM leukemia
MOLT-4 leukemia = tested on: MOLT-4 leukemia

Measured: growth

COc1ccc(-c2cc(-c3cc(OC)ccc3OC)nc(SCC(C)=O)c2C#N)cc1
inactive: SK-MEL-2 melanoma 78.6% | EKVX NSCLC 51.6% | UO-31 renal 41.1% | TK-10 renal 101% | ACHN renal 56.5% | CAKI-1 renal 40.6% | A498 renal 39% | CCRF-CEM leukemia 69.2% | MOLT-4 leukemia 37.9%

COc1cc(OC)c2c(=O)c3c(CC=C(C)C)cc(OC)c(O)c3oc2c1
inactive: SK-MEL-2 melanoma 91.4% | EKVX NSCLC 89.6% | UO-31 renal 72% | TK-10 renal 82.9% | ACHN renal 79.7% | CAKI-1 renal 75.3% | A498 renal 67.7% | MOLT-4 leukemia 66.4%

O=CN1N=C(c2cccc(Nc3ccnc4cc(Cl)ccc34)c2)CC1c1ccc(Cl)cc1 (stereo unspecified)
inactive: EKVX NSCLC 49.1% | UO-31 renal 22.7% | TK-10 renal 45% | ACHN renal 45.5% | CAKI-1 renal 18.8% | A498 renal 11.4% | CCRF-CEM leukemia 12.2% | MOLT-4 leukemia 13.7%
active: SK-MEL-2 melanoma 9.56%
